# Measured values published in PubChem BioAssay (NCATS).
# Values joined by “and” are separate entries in the source; they are usually repeats but may differ in a detail not shown here. Identical values can stand only once. Values without a mark were called inactive. Inconclusive results are not listed. Where a call stands in place of a potency, no number is given. More than one record can exist for a structure, and the calls need not agree. Active and inactive are the calls of the source. Unless noted, calls come from the whole dose curve; as a rule, active = well fitted curve in the direction sought with a large enough effect; inconclusive = small, poorly fitted or top-dose-only effect, or another doubt; inactive = no such curve, though single readings can be large; an effect the other way counts as inactive or inconclusive.
# Legend:
# Hek293T = assay: Primary qHTS to identify gynecologic anti-cancer compounds using libraries of approved drugs and bioactive compounds (AID 1345084); settings: Gynecologic cancer cell panel viability, ATPlite luminescence, 48 h, control line for the selectivity index; series mostly up to 57.5 µM; note: nearly all actives have a fitted effect of over 55% in size
# How it was run: (§1)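 Cells, 1,000 per well, were allowed to settle for 16 h at 37 C before compound addition. Five concentrations were tested for 48 h, and viability was read by ATPlite luminescence after 15 min at room temperature.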
# JEG-3 = assay: as above; settings: Gynecologic cancer cell panel viability, ATPlite luminescence, 48 h; series mostly up to 57.5 µM
# How it was run: as §1
# OV90 = assay: as above; settings: Gynecologic cancer cell panel viability, ATPlite luminescence, 48 h; series mostly up to 57.5 µM
# How it was run: as §1
# PA-1 = assay: as above; settings: Gynecologic cancer cell panel viability, ATPlite luminescence, 48 h; series mostly up to 57.5 µM
# How it was run: as §1
# SKOV3 = assay: as above; settings: Gynecologic cancer cell panel viability, ATPlite luminescence, 48 h; series mostly up to 57.5 µM
# How it was run: as §1
# Tov-21-G = assay: as above; settings: Gynecologic cancer cell panel viability, ATPlite luminescence, 48 h; series mostly up to 57.5 µM
# How it was run: as §1
# Tov112D = assay: as above; settings: Gynecologic cancer cell panel viability, ATPlite luminescence, 48 h; series mostly up to 57.5 µM
# How it was run: as §1
# [1] = Drug repurposing screens with cells derived from glioblastoma tumor samples (AID 1345199); settings: GBM patient neurospheres viability, ATP luminescence, 48 h; note: nearly all actives have a fitted effect of over 40% in size; note: potency is the fitted concentration of half-maximal effect
# How it was run: (§2)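 Four patient lines of CD133+ GBM neurospheres were screened at several concentrations; hits were retested in those lines plus three slower-growing GBM lines, using 48-hour treatment and ATP-based viability.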
# astro = assay: as above; settings: viability, ATP luminescence, 48 h; series mostly up to 45.9 µM
# How it was run: as §2
# [2] = molecular target: Nuclear receptor subfamily 1 group I member 2 (Rattus norvegicus) (UniProt Q9R1A7); assay: qHTS assay for small molecule activators of the rat pregnane X receptor (rPXR) signaling pathway (AID 651751; call rule not given here); settings: rPXR reporter cells, luciferase (One-Glo), 24 h
# [3] = qHTS assay for small molecule activators of the human pregnane X receptor (PXR) signaling pathway (AID 720659; call rule not given here)
# [4] = at 45.9 µM (top of the series), tumour line D
# [5] = at 46.1 µM (top of the series), tumour line C
# [6] = at 45.9 µM (top of the series), tumour line B
# [7] = at 46 µM (top of the series), tumour line A
# [8] = at 20 µM (top of the series), tumour line C
# [9] = at 21.2 µM (top of the series), tumour line B
# [10] = at 21.2 µM (top of the series), tumour line D
# [11] = at 21.3 µM (top of the series), tumour line A
# Nuclear receptor subfamily 1 group I member 2 (Rattus norvegicus), sequence (Q9R1A7 whole entry, looked up): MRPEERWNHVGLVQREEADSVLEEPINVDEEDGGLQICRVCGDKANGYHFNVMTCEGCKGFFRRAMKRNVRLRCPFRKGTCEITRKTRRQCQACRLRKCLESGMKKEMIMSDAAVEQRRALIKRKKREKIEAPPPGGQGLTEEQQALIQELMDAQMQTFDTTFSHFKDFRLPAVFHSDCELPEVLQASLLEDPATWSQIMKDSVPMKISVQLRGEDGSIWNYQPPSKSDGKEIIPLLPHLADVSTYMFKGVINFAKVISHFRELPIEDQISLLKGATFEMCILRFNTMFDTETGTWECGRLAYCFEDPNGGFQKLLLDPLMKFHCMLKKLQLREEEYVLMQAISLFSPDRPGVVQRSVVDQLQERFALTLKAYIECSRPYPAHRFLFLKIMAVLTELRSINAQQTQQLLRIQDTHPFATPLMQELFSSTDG
compound,measurement,setting,value
O=C(c1ccc(F)cc1)C1CCN(CCn2c(=O)[nH]c3ccccc3c2=O)CC1,Potency,Hek293T,inactive
same,Potency,JEG-3,inactive
same,Potency,OV90,inactive
same,Potency,PA-1,inactive
same,Potency,SKOV3,inactive
same,Potency,Tov-21-G,inactive
same,Potency,Tov112D,inactive
same,"activity, negative = cell killing",[1]; [4],-39.8%
same,"activity, negative = cell killing",[1]; [5],7.2%
same,Potency,[1]; tumour line A,3.98 µM (active)
NC(=O)OCC(COC(N)=O)c1ccccc1,Potency,Hek293T,inactive
same,Potency,JEG-3,inactive
same,Potency,OV90,inactive
same,Potency,PA-1,inactive
same,Potency,SKOV3,inactive
same,Potency,Tov-21-G,inactive
same,Potency,Tov112D,inactive
same,"activity, negative = cell killing",[1]; [6],2.73%
same,"activity, negative = cell killing",[1]; [4],-0.95%
same,"activity, negative = cell killing",[1]; [7],-11.1%
same,"activity, negative = cell killing",[1]; [5],48.2%
same,Potency,astro,inactive
Cc1ccc(C(=O)Nc2ccc(S(=O)(=O)O)c3cc(S(=O)(=O)O)cc(S(=O)(=O)O)c23)cc1NC(=O)c1cccc(NC(=O)Nc2cccc(C(=O)Nc3cc(C(=O)Nc4ccc(S(=O)(=O)O)c5cc(S(=O)(=O)O)cc(S(=O)(=O)O)c45)ccc3C)c2)c1,Potency,Hek293T,inactive
same,Potency,JEG-3,inactive
same,Potency,OV90,inactive
same,Potency,PA-1,inactive
same,Potency,SKOV3,inactive
same,Potency,Tov-21-G,inactive
same,Potency,Tov112D,inactive
same,"activity, negative = cell killing",[1]; [6],-18.8%
same,"activity, negative = cell killing",[1]; [4],-0.172%
same,"activity, negative = cell killing",[1]; [7],-24.3%
same,"activity, negative = cell killing",[1]; [5],-24.1%
same,Potency,astro,inactive
COc1ccc(C2CNC(=O)C2)cc1OC1CCCC1 (stereo not drawn),Potency,Hek293T,inactive
same,Potency,JEG-3,inactive
same,Potency,OV90,inactive
same,Potency,PA-1,inactive
same,Potency,SKOV3,inactive
same,Potency,Tov-21-G,inactive
same,Potency,Tov112D,inactive
same,"activity, negative = cell killing",[1]; [8],-0.6%
same,"activity, negative = cell killing",[1]; [9],-12.9%
same,"activity, negative = cell killing",[1]; [10],-16.7%
same,"activity, negative = cell killing",[1]; [11],-26.3%
same,Potency,astro,inactive
Cn1c(=O)c2c(ncn2C)n(C)c1=O,Potency,Hek293T,inactive
same,Potency,JEG-3,inactive
same,Potency,OV90,inactive
same,Potency,PA-1,inactive
same,Potency,SKOV3,inactive
same,Potency,Tov-21-G,inactive
same,Potency,Tov112D,inactive
same,"activity, negative = cell killing",[1]; [6],-15%
same,"activity, negative = cell killing",[1]; [4],-11.6%
same,"activity, negative = cell killing",[1]; [7],-31.4%
same,"activity, negative = cell killing",[1]; [5],-0.268%
same,Potency,astro,inactive
same,max response,[2],0.943% and 1.54%
same,outcome,[3],inactive
CN(CCOc1ccc(NS(C)(=O)=O)cc1)CCc1ccc(NS(C)(=O)=O)cc1,Potency,Hek293T,inactive
same,Potency,JEG-3,inactive
same,Potency,OV90,inactive
same,Potency,PA-1,inactive
same,Potency,SKOV3,inactive
same,Potency,Tov-21-G,inactive
same,Potency,Tov112D,inactive
same,"activity, negative = cell killing",[1]; [6],-5.75%
same,"activity, negative = cell killing",[1]; [4],-4.11%
same,"activity, negative = cell killing",[1]; [5],4.34%
same,Potency,astro,inactive
CC12CC3CC(C)(C1)CC(N)(C3)C2,Potency,Hek293T,inactive
same,Potency,JEG-3,inactive
same,Potency,OV90,inactive
same,Potency,PA-1,inactive
same,Potency,SKOV3,inactive
same,Potency,Tov-21-G,inactive
same,Potency,Tov112D,inactive
same,"activity, negative = cell killing",[1]; [6],2.01%
same,"activity, negative = cell killing",[1]; [4],-1.27%
same,"activity, negative = cell killing",[1]; [7],0.163%
same,"activity, negative = cell killing",[1]; [5],0.449%
same,Potency,astro,inactive
CC(C)NCC(O)COc1ccc(CCOCC2CC2)cc1 (stereo not drawn),Potency,Hek293T,inactive
same,Potency,JEG-3,inactive
same,Potency,OV90,inactive
same,Potency,PA-1,inactive
same,Potency,SKOV3,inactive
same,Potency,Tov-21-G,inactive
same,Potency,Tov112D,inactive
same,"activity, negative = cell killing",[1]; [6],-17.4%
same,"activity, negative = cell killing",[1]; [4],-21.3%
same,"activity, negative = cell killing",[1]; [5],-27.5%
same,Potency,[1]; tumour line A,17.8 µM (active)
same,Potency,astro,inactive
CC(=O)OCC(CCn1cnc2cnc(N)nc21)COC(C)=O,Potency,Hek293T,inactive
same,Potency,JEG-3,inactive
same,Potency,OV90,inactive
same,Potency,PA-1,inactive
same,Potency,SKOV3,inactive
same,Potency,Tov-21-G,inactive
same,Potency,Tov112D,inactive
same,"activity, negative = cell killing",[1]; [6],-16.1%
same,"activity, negative = cell killing",[1]; [4],-3.4%
same,"activity, negative = cell killing",[1]; [7],-17.2%
same,"activity, negative = cell killing",[1]; [5],-0.294%
same,Potency,astro,inactive
CN(C)C(=N)N=C(N)N,Potency,Hek293T,inactive
same,Potency,JEG-3,inactive
same,Potency,OV90,inactive
same,Potency,PA-1,inactive
same,Potency,SKOV3,inactive
same,Potency,Tov-21-G,inactive
same,Potency,Tov112D,inactive
same,"activity, negative = cell killing",[1]; [8],-29.3%
same,"activity, negative = cell killing",[1]; [9],-4.74%
same,"activity, negative = cell killing",[1]; [10],-25.1%
same,"activity, negative = cell killing",[1]; [11],-0.697%
same,Potency,astro,inactive
O=C1Cc2cc(CCN3CCN(c4nsc5ccccc45)CC3)c(Cl)cc2N1,Potency,Hek293T,inactive
same,Potency,JEG-3,inactive
same,Potency,OV90,inactive
same,Potency,PA-1,inactive
same,Potency,SKOV3,inactive
same,Potency,Tov-21-G,inactive
same,Potency,Tov112D,inactive
same,"activity, negative = cell killing",[1]; [6],-28.8%
same,"activity, negative = cell killing",[1]; [4],-18.4%
same,"activity, negative = cell killing",[1]; [5],-28.3% and -12.6%
same,Potency,[1]; tumour line B,17.8 µM (active)
same,Potency,[1]; tumour line D,12.6 µM (active)
CC[N+](CC)(CC)CCOc1cccc(OCC[N+](CC)(CC)CC)c1OCC[N+](CC)(CC)CC,Potency,Hek293T,inactive
same,Potency,JEG-3,inactive
same,Potency,OV90,inactive
same,Potency,PA-1,inactive
same,Potency,SKOV3,inactive
same,Potency,Tov-21-G,inactive
same,Potency,Tov112D,inactive
same,"activity, negative = cell killing",[1]; [6],-15.6%
same,"activity, negative = cell killing",[1]; [4],-21.5%
same,"activity, negative = cell killing",[1]; [7],-28%
same,"activity, negative = cell killing",[1]; [5],-0.854%
same,Potency,astro,inactive
NS(=O)(=O)c1cc2c(cc1Cl)NCNS2(=O)=O,Potency,Hek293T,inactive
same,Potency,JEG-3,inactive
same,Potency,OV90,inactive
same,Potency,PA-1,inactive
same,Potency,SKOV3,inactive
same,Potency,Tov-21-G,inactive
same,Potency,Tov112D,inactive
same,"activity, negative = cell killing",[1]; [6],-16.5%
same,"activity, negative = cell killing",[1]; [4],-0.301%
same,"activity, negative = cell killing",[1]; [7],-4.73%
same,"activity, negative = cell killing",[1]; [5],-21.1%
same,Potency,astro,inactive
same,max response,[2],-0.0581% and 1.2%
same,outcome,[3],inactive
Cn1ccc2cc3c(cc21)CCN3C(=O)Nc1cccnc1,Potency,Hek293T,inactive
same,Potency,JEG-3,inactive
same,Potency,OV90,inactive
same,Potency,PA-1,inactive
same,Potency,SKOV3,inactive
same,Potency,Tov-21-G,inactive
same,Potency,Tov112D,inactive
Cc1cn([C@H]2C=C[C@@H](CO)O2)c(=O)[nH]c1=O,Potency,Hek293T,inactive
same,Potency,JEG-3,inactive
same,Potency,OV90,inactive
same,Potency,PA-1,inactive
same,Potency,SKOV3,inactive
same,Potency,Tov-21-G,inactive
same,Potency,Tov112D,inactive
same,"activity, negative = cell killing",[1]; [6],-6.16%
same,"activity, negative = cell killing",[1]; [4],-7.24%
same,"activity, negative = cell killing",[1]; [7],-20.7%
same,"activity, negative = cell killing",[1]; [5],-21.2%
same,Potency,astro,inactive
same,max response,[2],0.921% and -1.01% and -5.21%
same,outcome,[3],inactive
